Assay [1] concerns the target Tyrosine-protein kinase Fyn (Homo sapiens) (UniProt P06241). The note with it: at 1 µM.
For assay [2], the target named is Tyrosine-protein kinase HCK (Homo sapiens) (UniProt P08631). To be noted: at 0.1 µM.
The target is the same in assay [3]. To be noted: at 1 µM.
In assay [4] the target is Insulin-like growth factor 1 receptor (Homo sapiens) (UniProt P08069). The note with it: at 0.1 µM.
Assay [5] shares this target. To be noted: at 1 µM.
Assay [6] addresses Insulin receptor (Homo sapiens) (UniProt P06213). To be noted: at 0.1 µM.
For assay [7] the target is unchanged. The note with it: at 1 µM.
In assay [8] the target is Insulin receptor-related protein (Homo sapiens) (UniProt P14616). The note with it: at 0.1 µM.
Assay [9] shares this target. The note with it: at 1 µM.
Assay [10] concerns the target T1, Tyrosine-protein kinase ITK/TSK (Homo sapiens) (UniProt Q08881).
T1 sequence (whole entry): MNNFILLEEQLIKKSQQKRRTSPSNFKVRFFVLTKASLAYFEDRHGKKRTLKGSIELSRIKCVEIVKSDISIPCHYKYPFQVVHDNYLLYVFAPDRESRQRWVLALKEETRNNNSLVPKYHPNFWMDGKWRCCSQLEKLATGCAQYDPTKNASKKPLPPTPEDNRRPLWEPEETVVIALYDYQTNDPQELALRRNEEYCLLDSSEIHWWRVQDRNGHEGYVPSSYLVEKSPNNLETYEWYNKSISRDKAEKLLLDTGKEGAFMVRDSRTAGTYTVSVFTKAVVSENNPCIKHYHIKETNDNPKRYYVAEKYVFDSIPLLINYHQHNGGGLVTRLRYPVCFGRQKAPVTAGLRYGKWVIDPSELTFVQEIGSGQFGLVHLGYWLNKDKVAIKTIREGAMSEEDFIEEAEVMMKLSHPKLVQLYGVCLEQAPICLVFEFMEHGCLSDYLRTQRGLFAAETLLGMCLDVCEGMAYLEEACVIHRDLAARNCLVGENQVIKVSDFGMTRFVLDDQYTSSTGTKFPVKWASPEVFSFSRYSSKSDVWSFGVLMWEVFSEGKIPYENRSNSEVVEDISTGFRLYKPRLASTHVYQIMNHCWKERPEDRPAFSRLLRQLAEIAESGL
The note with it: at 0.1 µM.

Assay [11] concerns the target T1, Tyrosine-protein kinase ITK/TSK (Homo sapiens). To be noted: at 1 µM.
For assay [12], the target named is Tyrosine-protein kinase JAK1 (Homo sapiens) (UniProt P23458). To be noted: at 0.1 µM.
For assay [13] the target is unchanged. The note with it: at 1 µM.
Assay [14] addresses Tyrosine-protein kinase JAK2 (Homo sapiens) (UniProt O60674). To be noted: at 0.1 µM.
Assay [15] shares this target. The note with it: at 1 µM.
Assay [16] addresses T2, Tyrosine-protein kinase JAK3 (Homo sapiens) (UniProt P52333).
T2 sequence (whole entry): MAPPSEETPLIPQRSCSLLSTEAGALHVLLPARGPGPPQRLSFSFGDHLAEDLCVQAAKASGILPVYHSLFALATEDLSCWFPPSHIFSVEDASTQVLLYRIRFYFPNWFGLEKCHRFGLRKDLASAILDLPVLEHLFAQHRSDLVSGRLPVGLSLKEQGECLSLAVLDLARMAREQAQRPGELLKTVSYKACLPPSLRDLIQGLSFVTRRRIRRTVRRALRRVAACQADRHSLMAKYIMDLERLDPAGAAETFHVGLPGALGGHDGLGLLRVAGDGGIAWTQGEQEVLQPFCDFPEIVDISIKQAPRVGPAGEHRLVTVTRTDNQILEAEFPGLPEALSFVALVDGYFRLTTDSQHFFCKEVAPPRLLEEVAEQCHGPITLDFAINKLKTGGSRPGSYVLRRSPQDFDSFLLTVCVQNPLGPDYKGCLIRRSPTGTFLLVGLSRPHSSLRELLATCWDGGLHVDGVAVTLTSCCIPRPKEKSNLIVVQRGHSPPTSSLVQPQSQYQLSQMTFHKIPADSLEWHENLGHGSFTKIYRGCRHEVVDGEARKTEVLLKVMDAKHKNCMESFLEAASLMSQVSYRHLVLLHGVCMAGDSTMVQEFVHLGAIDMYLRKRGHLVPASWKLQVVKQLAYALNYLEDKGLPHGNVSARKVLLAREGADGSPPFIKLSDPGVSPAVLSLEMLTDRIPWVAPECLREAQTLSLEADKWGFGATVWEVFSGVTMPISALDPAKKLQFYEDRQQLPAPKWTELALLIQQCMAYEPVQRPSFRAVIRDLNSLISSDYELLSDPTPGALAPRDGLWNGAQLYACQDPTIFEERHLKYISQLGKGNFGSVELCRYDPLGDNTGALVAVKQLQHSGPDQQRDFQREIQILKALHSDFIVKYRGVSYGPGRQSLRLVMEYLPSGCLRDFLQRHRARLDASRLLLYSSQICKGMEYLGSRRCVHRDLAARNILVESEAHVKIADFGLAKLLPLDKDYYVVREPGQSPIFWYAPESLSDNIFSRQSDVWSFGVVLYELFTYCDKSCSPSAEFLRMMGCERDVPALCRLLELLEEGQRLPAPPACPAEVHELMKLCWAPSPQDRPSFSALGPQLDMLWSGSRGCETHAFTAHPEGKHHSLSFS
The note with it: at 0.1 µM.

The target in assay [17] is T2, Tyrosine-protein kinase JAK3 (Homo sapiens). The note with it: at 1 µM.
Assay [18] deals with Vascular endothelial growth factor receptor 2 (Homo sapiens) (UniProt P35968). The note with it: at 0.1 µM.
The target is the same in assay [19]. To be noted: at 1 µM.
The target in assay [20] is Mast/stem cell growth factor receptor Kit (Homo sapiens) (UniProt P10721). To be noted: at 0.1 µM.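 Also: values are mean inhibition of KIT, from the GSK PKIS dataset.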

Results on six compounds are retold here after ChEMBL document CHEMBL1961873, “Compounds: GSK PKIS; Assays: Nanosyn kinase panel” (2012).

Structures are written as SMILES.

Insulin receptor (Homo sapiens), sequence (P06213 28-758 limits assumed): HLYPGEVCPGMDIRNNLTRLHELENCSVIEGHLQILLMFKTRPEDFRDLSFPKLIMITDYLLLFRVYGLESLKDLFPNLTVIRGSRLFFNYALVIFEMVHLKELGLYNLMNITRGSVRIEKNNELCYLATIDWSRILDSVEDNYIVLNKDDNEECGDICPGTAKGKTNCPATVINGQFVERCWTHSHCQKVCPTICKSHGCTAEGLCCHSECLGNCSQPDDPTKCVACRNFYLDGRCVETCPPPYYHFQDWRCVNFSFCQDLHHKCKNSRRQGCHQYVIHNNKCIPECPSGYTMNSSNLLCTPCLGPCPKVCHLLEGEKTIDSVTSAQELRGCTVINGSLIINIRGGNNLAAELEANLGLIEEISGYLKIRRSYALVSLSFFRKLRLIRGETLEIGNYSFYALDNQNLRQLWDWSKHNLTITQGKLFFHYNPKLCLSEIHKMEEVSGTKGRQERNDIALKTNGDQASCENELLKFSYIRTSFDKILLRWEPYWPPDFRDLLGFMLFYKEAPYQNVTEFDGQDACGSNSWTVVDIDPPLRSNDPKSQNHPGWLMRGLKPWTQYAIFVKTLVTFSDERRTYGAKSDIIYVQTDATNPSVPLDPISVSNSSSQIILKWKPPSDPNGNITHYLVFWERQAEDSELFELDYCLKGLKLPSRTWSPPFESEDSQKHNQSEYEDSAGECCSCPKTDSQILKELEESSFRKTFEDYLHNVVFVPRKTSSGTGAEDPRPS
Insulin receptor (Homo sapiens), sequence (P06213 763-1382 limits assumed): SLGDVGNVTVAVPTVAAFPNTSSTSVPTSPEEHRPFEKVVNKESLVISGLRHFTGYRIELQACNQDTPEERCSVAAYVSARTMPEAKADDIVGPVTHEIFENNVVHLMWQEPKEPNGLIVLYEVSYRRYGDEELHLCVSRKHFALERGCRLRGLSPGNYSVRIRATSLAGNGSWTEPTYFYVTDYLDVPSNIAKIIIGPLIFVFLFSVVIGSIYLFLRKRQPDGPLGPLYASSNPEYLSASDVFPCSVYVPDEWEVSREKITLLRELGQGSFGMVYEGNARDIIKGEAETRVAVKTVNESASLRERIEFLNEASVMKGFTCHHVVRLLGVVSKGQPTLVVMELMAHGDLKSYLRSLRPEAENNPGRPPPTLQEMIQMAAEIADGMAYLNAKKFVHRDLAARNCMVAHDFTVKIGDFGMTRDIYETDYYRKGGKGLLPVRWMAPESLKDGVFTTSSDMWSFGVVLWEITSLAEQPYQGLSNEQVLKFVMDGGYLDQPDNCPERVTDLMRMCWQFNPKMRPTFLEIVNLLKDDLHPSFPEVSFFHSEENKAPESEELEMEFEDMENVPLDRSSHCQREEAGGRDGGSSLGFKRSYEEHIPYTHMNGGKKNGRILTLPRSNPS
Tyrosine-protein kinase HCK (Homo sapiens), sequence (P08631 2-526 limits assumed): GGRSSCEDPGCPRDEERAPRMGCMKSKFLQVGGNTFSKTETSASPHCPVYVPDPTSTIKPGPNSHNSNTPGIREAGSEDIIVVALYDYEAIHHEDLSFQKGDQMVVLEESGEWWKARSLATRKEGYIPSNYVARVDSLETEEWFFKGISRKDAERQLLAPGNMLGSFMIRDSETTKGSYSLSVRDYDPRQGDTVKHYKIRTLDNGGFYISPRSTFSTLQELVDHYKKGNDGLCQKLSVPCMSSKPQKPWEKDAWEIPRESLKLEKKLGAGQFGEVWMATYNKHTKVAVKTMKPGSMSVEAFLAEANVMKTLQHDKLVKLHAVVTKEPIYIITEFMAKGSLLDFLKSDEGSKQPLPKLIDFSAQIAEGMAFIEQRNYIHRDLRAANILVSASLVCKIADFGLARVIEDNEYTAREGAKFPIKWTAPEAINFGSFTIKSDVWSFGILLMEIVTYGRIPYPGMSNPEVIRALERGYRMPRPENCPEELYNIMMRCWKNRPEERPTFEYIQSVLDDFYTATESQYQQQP
Insulin receptor-related protein (Homo sapiens), sequence (P14616 27-742 limits assumed): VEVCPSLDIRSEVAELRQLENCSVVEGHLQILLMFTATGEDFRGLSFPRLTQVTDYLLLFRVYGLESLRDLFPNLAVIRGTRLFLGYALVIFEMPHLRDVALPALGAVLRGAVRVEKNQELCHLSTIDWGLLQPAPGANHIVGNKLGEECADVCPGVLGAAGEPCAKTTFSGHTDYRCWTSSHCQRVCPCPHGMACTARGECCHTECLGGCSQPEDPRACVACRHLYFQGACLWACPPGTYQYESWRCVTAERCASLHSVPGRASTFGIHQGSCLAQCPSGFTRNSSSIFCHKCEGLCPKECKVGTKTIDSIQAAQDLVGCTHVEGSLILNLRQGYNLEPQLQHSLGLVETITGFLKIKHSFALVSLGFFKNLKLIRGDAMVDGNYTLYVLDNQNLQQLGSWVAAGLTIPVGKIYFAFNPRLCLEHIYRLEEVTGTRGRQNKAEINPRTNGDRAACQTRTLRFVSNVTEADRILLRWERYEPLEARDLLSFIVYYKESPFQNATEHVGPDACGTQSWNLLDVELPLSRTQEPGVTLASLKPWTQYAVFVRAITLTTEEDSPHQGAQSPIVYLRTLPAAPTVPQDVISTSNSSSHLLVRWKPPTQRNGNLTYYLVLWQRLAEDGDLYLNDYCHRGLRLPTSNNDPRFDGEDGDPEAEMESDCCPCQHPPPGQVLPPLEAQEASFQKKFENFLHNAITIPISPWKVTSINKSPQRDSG
Insulin receptor-related protein (Homo sapiens), sequence (P14616 747-1297 limits assumed): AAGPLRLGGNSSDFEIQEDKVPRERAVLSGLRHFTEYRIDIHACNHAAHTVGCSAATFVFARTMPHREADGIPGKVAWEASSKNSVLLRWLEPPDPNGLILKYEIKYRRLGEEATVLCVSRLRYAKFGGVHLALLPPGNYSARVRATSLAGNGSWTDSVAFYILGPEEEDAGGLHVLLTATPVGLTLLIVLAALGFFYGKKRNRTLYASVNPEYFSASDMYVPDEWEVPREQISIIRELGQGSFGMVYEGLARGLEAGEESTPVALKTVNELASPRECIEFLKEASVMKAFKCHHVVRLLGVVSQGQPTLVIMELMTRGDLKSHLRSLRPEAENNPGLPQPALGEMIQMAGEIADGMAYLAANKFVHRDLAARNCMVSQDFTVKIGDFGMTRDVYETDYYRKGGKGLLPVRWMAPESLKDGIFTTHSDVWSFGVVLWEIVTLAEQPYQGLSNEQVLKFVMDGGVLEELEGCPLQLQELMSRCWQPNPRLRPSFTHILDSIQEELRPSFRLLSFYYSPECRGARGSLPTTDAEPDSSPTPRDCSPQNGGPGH
Tyrosine-protein kinase Fyn (Homo sapiens), sequence (P06241 2-537 limits assumed): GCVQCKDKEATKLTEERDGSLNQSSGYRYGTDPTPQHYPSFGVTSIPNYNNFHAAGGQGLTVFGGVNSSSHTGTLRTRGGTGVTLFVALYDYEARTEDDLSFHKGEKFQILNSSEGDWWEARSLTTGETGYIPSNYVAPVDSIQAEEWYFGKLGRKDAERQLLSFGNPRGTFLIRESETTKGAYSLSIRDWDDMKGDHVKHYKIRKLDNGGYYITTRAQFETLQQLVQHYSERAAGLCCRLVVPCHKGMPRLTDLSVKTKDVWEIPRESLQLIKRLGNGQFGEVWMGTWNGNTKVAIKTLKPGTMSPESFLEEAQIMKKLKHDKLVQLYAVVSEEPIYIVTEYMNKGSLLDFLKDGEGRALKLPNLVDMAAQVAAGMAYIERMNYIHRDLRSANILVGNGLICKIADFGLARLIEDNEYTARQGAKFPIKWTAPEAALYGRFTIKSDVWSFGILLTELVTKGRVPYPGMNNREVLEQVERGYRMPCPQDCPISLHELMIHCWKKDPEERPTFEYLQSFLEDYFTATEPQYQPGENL
Insulin-like growth factor 1 receptor (Homo sapiens), sequence (P08069 31-736 limits assumed): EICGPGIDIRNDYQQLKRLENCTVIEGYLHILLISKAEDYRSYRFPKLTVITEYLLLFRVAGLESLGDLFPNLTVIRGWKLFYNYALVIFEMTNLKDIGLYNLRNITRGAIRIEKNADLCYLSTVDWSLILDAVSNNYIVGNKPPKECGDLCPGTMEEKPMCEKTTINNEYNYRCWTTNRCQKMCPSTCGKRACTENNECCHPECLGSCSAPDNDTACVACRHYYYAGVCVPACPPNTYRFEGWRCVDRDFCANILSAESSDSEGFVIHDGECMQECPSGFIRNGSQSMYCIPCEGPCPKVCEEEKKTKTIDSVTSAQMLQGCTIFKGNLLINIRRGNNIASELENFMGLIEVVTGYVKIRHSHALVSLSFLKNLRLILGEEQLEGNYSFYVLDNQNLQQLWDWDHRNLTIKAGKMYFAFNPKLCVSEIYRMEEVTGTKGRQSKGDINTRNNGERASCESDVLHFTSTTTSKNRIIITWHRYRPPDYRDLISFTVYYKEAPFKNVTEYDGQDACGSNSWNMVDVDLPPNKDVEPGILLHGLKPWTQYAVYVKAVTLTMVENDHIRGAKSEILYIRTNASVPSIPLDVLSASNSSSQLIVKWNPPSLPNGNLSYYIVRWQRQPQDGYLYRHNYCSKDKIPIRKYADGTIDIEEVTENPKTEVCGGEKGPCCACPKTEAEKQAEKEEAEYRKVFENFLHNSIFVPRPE
Insulin-like growth factor 1 receptor (Homo sapiens), sequence (P08069 741-1367 limits assumed): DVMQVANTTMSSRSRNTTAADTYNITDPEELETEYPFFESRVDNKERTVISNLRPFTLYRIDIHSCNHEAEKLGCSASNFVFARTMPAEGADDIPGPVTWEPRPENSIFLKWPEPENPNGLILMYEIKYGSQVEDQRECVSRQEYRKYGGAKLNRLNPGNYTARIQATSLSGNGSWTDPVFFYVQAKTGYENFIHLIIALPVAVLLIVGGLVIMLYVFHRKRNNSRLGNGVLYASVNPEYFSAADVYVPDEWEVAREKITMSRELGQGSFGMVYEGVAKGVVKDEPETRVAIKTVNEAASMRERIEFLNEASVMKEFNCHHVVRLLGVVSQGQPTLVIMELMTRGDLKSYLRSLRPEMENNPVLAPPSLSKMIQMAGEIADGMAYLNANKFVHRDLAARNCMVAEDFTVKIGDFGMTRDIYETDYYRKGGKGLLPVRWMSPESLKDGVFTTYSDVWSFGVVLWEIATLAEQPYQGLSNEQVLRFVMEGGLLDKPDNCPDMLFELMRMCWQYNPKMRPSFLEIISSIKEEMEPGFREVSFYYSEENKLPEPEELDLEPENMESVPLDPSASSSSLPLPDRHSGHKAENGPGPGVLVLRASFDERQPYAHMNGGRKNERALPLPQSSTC

One may read the inhibition as the drop in the measured response relative to a control, in per cent. As for `C[C@@H](Oc1cc(-n2cnc3ccc(OCC4CCN(C)CC4)cc32)sc1C(N)=O)c1ccccc1C(F)(F)F`, the inhibition was 12.6% in assay [1]; 3.31% in assay [2]; 32.6% in assay [3]; -4.89% in [4]; -1.61% in assay [5]; -0.09% in assay [6]. Further, the inhibition is 1.24% in assay [7]; -3.02% in [8]; -2.86% in assay [9]; -1.81% in [10]; 0.89% in [11]; -1.08% in assay [12]. The inhibition was -2.39% in [13]; -0.93% in assay [14]; 2.51% in [15]; -0.8% in assay [16]; 30.1% in assay [17]; 2.65% in assay [18]. Moreover, the inhibition was 34.4% in assay [19] and -0.76% in assay [20].
On to `C[C@@H](Oc1cc(-n2cnc3ccc(OC[C@@H](O)CO)cc32)sc1C(N)=O)c1ccccc1Cl`, for which the inhibition was 5.15% in assay [1]; -0.15% in assay [2]; 6.39% in assay [3]; -1.52% in assay [4]; -0.34% in [5]; 0.87% in assay [6]. Further, the inhibition in assay [7] is 0.26%; in [8] it was -2.17%; in assay [9], -2.11%; in [10], 0.28%; in [11], 0.81%; in assay [12], -2.88%. Besides, the inhibition in [13] was 0.21%; in [14] it was -0.63%; in assay [15], 0.06%; in assay [16], -0.17%; in assay [17], 19.7%; in assay [18], 1.39%. Moreover, the figures for the inhibition in [19] and in [20] were 22.2% and -0.46%, respectively.
On to `COc1cc(Nc2nccc(-c3cnn4ncccc34)n2)cc(OC)c1`, for which the inhibition turned out to be 40.3% in assay [1]; 5.71% in assay [2]; 32.8% in assay [3]; 13.8% in assay [4]; 65.4% in [5]; 12.3% in assay [6]. The inhibition was 70% in assay [7]; 3.56% in [8]; 22.1% in assay [9]; 0.74% in assay [10]; 11.8% in assay [11]; 4.49% in assay [12]. The inhibition was 22.9% in assay [13]; 1.89% in assay [14]; 36.4% in [15]; 7.71% in assay [16]; 60.5% in assay [17]; 14.8% in assay [18]. For the same compound, the inhibition in assay [19] turned out to be 63.8%; in [20], 96.2%.
Take `COC(=O)c1ccc2c(c1)C(=Cc1cc(Br)c(O)c(Br)c1)C(=O)N2`: the inhibition in [1] was 22.5%; in [2] it was 5.59%; in assay [3], 18.3%; in [4], 3.29%; in assay [5] it was 2.72%; in assay [6], 3.96%. Also, the inhibition stood at 3.99% in assay [7]; 1.56% in assay [8]; 1.64% in assay [9]; 2.44% in [10]; 3% in assay [11]; 3.26% in assay [12]. Besides, the inhibition in assay [13] was 12.2%; in [14], 1.7%; in assay [15], 6.21%; in [16], 1.39%; in [17], 7.25%; in assay [18] it was 3.9%. In addition, the inhibition in assay [19] amounted to 24.5%; in assay [20] it was 3.84%.
On to `Oc1cccc(-c2nc(-c3ccccc3)[nH]c2-c2ccncc2)c1`, for which the inhibition in assay [1] came out at 17.9%; in assay [2] it was 13.7%; in assay [3] it was 51.2%; in assay [4], 2.68%; in assay [5] it was 5.15%; in assay [6], 1.16%. The inhibition in assay [7] was determined as 2.18%; in assay [8], 2.79%; in assay [9], 0.88%; in assay [10], 1.78%; in assay [11] it was 1.61%; in [12], 9.17%. The inhibition amounted to 5.42% in assay [13]; 1.43% in [14]; 2.51% in assay [15]; 0.73% in [16]; 9.09% in assay [17]; 30.8% in assay [18]. The inhibition in [19] was determined as 70.9%; in assay [20] it was 4.95%.
Regarding `CCS(=O)(=O)c1ccc(OC)c(Nc2ncc(-c3cccc(OC)c3)o2)c1`, the inhibition was determined as 76.5% in assay [1]; 21.1% in [2]; 67.2% in assay [3]; 2.1% in assay [4]; 4.95% in [5]; 0.3% in assay [6]. In addition, the inhibition in assay [7] is 5.78%; in assay [8] it was 3.08%; in assay [9], 3.36%; in [10], 1.61%; in assay [11] it was 5.9%; in [12] it was -0.79%. The inhibition is -4.39% in [13]; 0.87% in assay [14]; 1.58% in assay [15]; -1.19% in assay [16]; 5.85% in [17]; 48.4% in [18]. The inhibition came to 73.2% in assay [19] and 73.4% in assay [20].
